Structures are written as SMILES. Results filed as inconclusive are left out. Entries that show only a call come without a potency. The source made the active and inactive calls. Calls come from the whole dose curve; as a rule, active = well fitted cell-killing curve with a large enough effect; inconclusive = small, poorly fitted or top-dose-only effect; inactive = flat fitted curve, though single readings scatter.

One assay in a line: Cell Viability - LYMP2-024 (AID 988).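 Note: cells exposed to compound for 24 hr at 37 °C; nearly all actives have a fitted effect of over 60% in size.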 As to conditions: LYMP2-024 lymphoblastoid cell viability; series mostly up to 92.2 µM. An outline of the steps: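 Cells at 2500 per well received compound for 24 hr after a 5 hr settling period. Viability was scored by CellTiter-Glo luminescence, with AC50 from Hill fits.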
`Oc1cccc(Cl)c1Cl`: the Potency result was “inactive”. As for `CCC/C=N/O`, the Potency entry is “inactive”. `Cc1cnc[nH]1`: the Potency result is “inactive”. For `CN(C)N=O`, the Potency result is “inactive”. As for `COc1c(C(C)(C)C)cc([N+](=O)[O-])c(C)c1[N+](=O)[O-]`, the Potency result is “inactive”. As for `C=C(Cl)CCl`, the Potency result was “inactive”. For the molecule `ClCCOCOCCCl`, the Potency result was “inactive”.

Regarding `CC12CC1(C)C(=O)N(c1cc(Cl)cc(Cl)c1)C2=O` (configuration not stated), the Potency result is “inactive”. With `CC(C)(Cl)[N+](=O)[O-]`, the Potency entry was “inactive”.

For the molecule `Cl/C=C/Cl`, the Potency entry is “inactive”. As for `CCCCOCC1CO1` (configuration not stated), the Potency entry is “inactive”. In the case of `O=C(O)c1cccc(Cl)c1`, the Potency entry is “inactive”. As to `C1CC2OC2CC1C1CO1` (configuration not stated), the Potency result is “inactive”. For `Brc1cccc(-c2ccccc2)c1`, the Potency result is “inactive”. Take `Oc1c(Cl)cccc1Cl`: the Potency entry is “inactive”. Regarding `ClCCOCCCl`, the Potency result was “inactive”. The same measure, in the same setting: in the case of `CCNCC` it was “inactive”; in that of `CC(C)C#N`, “inactive”. The same measure, in the same setting: as for `Cl/C=C\Cl`, the entry is “inactive”; as for `c1ccc2c(c1)CCNC2`, “inactive”.

As for `CCBr`, the Potency result was “inactive”. As to `O=[N+]([O-])c1ccc(Cl)c(Cl)c1Cl`, the Potency entry was “inactive”.

In the case of `N#CCCC#N`, the Potency entry is “inactive”. On to `Cc1ccccc1[N+](=O)[O-]`, for which the Potency result was “inactive”. On the same count and under the same terms, in the case of `OCCBr` it was “inactive”; in that of `C=CC(=O)OCCN(C)C`, “inactive”.

Turning to `CC(C)(C)C(O)(CCc1ccc(Cl)cc1)Cn1cncn1` (configuration not stated), the Potency result is “inactive”. `N#CCCCCC#N`: the Potency entry was “inactive”. Regarding `CN=C=O`, the Potency result was “inactive”. Consider `c1ccc(C2CO2)cc1` (configuration not stated), for which the Potency result is “inactive”.

Turning to `CCCCCC[N+](=O)[O-]`, the Potency entry is “inactive”. In the case of `OCC(Cl)CCl` (configuration not stated), the Potency entry is “inactive”. For `COc1ccc(C=O)cc1`, the Potency result is “inactive”.

Regarding `Nc1ccc(Cl)c(Cl)c1`, the Potency result is “inactive”. Same read-out and setting: as for `CC(=O)[O-].CC(=O)[O-].CC(=O)[O-].[Cr+3]`, the entry is “inactive”. As for `CC(=O)CCC(C)=O`, the Potency result is “inactive”. With `C=CC(=O)OCC(CC)CCCC` (configuration not stated), the Potency result is “inactive”. Same read-out and setting: in the case of `CC(C#N)CCC#N` (configuration not stated) it was “inactive”.

A short description of a further assay: Cell Viability - LYMP2-026 (AID 989).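 Note: cells exposed to compound for 24 h at 37 °C; nearly all actives have a fitted effect of over 50% in size.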 As to conditions: LYMP2-026 lymphoblastoid cell viability, qHTS; series mostly up to 92.2 µM. An outline of the steps:
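Acute toxicity screen in complete culture medium, with 24 hr compound exposure at 37 C. Viability read as cellular ATP via luciferase reaction, with tetraoctylammonium bromide (6.4pM to 92 uM) as positive control.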
In general terms: In qHTS, concentration-response curves come from the screen itself.
With `Oc1cccc(Cl)c1Cl`, the Potency result was “inactive”. `CCC/C=N/O`: the Potency result is “inactive”.

On to `Nc1cccc2ccccc12`, for which the Potency entry is “inactive”. As to `Cc1cnc[nH]1`, the Potency result is “inactive”. With `CN(C)N=O`, the Potency entry was “inactive”. Take `COc1c(C(C)(C)C)cc([N+](=O)[O-])c(C)c1[N+](=O)[O-]`: the Potency entry is “inactive”. For the molecule `C=C(Cl)CCl`, the Potency entry is “inactive”. Still for that read-out and setting: as for `ClCCOCOCCCl`, the entry is “inactive”. On the same count and under the same terms, in the case of `CC12CC1(C)C(=O)N(c1cc(Cl)cc(Cl)c1)C2=O` (configuration not stated) it was “inactive”; in that of `CC(C)(Cl)[N+](=O)[O-]`, “inactive”. For the molecule `Cl/C=C/Cl`, the Potency result is “inactive”.

With `CCCCOCC1CO1` (configuration not stated), the Potency entry is “inactive”. In the case of `O=C(O)c1cccc(Cl)c1`, the Potency entry is “inactive”. For `C1CC2OC2CC1C1CO1` (configuration not stated), the Potency result was “inactive”.

Take `Brc1cccc(-c2ccccc2)c1`: the Potency result was “inactive”. Same read-out and setting: as for `Oc1c(Cl)cccc1Cl`, the entry is “inactive”. In the case of `ClCCOCCCl`, the Potency entry was “inactive”.

Take `CCNCC`: the Potency result is “inactive”. As to `CC(C)C#N`, the Potency result was “inactive”. Still for that read-out and setting: in the case of `Cl/C=C\Cl` it was “inactive”; in that of `c1ccc2c(c1)CCNC2`, “inactive”. Take `CCBr`: the Potency result is “inactive”. As to `O=[N+]([O-])c1ccc(Cl)c(Cl)c1Cl`, the Potency entry is “inactive”.

As for `N#CCCC#N`, the Potency entry was “inactive”. Turning to `Cc1ccccc1[N+](=O)[O-]`, the Potency entry was “inactive”. Take `OCCBr`: the Potency entry is “inactive”.

Turning to `C=CC(=O)OCCN(C)C`, the Potency entry is “inactive”. Still for that read-out and setting: in the case of `CC(C)(C)C(O)(CCc1ccc(Cl)cc1)Cn1cncn1` (configuration not stated) it was “inactive”; in that of `N#CCCCCC#N`, “inactive”.

Turning to `CN=C=O`, the Potency result is “inactive”. The same measure, in the same setting: in the case of `c1ccc(C2CO2)cc1` (configuration not stated) it was “inactive”; in that of `CCCCCC[N+](=O)[O-]`, “inactive”.

With `OCC(Cl)CCl` (configuration not stated), the Potency result was “inactive”. Still for that read-out and setting: in the case of `COc1ccc(C=O)cc1` it was “inactive”; in that of `Nc1ccc(Cl)c(Cl)c1`, “inactive”; in that of `CC(=O)[O-].CC(=O)[O-].CC(=O)[O-].[Cr+3]`, “inactive”. With `CC(=O)CCC(C)=O`, the Potency result was “inactive”. As to `C=CC(=O)OCC(CC)CCCC` (configuration not stated), the Potency result is “inactive”.

`CC(C#N)CCC#N` (configuration not stated): the Potency entry is “inactive”.

The values above are taken from PubChem BioAssay (NCATS).
